Several values for one entry are separate records, joined by “and”; a condition that tells them apart may be missing. Identical values can stand only once. Records with an inconclusive call do not appear. The source holds several records for some structures; these can differ, active in one and inactive in another. Activity calls are given as the source filed them. Unless noted, calls come from the whole dose curve; as a rule, active = well fitted curve in the direction sought with a large enough effect; inconclusive = small, poorly fitted or top-dose-only effect, or another doubt; inactive = no such curve, though single readings can be large; an effect the other way counts as inactive or inconclusive.
Assays:
[1] = Cell Viability - BJ (AID 421; calls by dose curve;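 note: potency is the fitted concentration of half-maximal effect; cells exposed to compound for 40 hours at 37 °C before readout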); settings: BJ fibroblast viability, qHTS
How it was run: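 Quantitative HTS: ATP depletion in BJ cells after 40 hr compound exposure in complete culture medium, detected with CellTiter-Glo; AC50 from standard Hill fits.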

[2] = Cell Viability - Jurkat (AID 426;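 active = dose-dependent loss of cell ATP signal giving a full or clear fitted curve, ranked by lower potency value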;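 note: potency is the fitted concentration of half-maximal effect; cells exposed to compound for 40 hours at 37 °C before ATP read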); settings: qHTS
How it was run: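 Seed 5000 Jurkat E6-1 cells/well; add compound; incubate 40 hr at 37 °C; add CellTiter-Glo; wait 20 min at room temperature; read luminescence. Fit concentration-response with Hill equation for AC50.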

[3] = Cell Viability - Hek293 (AID 427;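 active = compounds whose dose-response curve shows a full or clear partial loss of cell viability, called from curve shape rather than a numeric limit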;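 note: potency is the fitted concentration of half-maximal effect; cells exposed to compound for 40 hours at 37 °C before reading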); settings: qHTS
How it was run: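 AC50 values derive from Hill-modelled concentration-response of ATP-based luminescence, normalized between DMSO-only and 100 uM tamoxifen controls. Cells were exposed in complete culture medium for 40 hr at 37 °C before detection.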

[4] = Cell Viability - HepG2 (AID 433; calls by dose curve;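 note: potency is the fitted concentration of half-maximal effect; cells exposed to compound for 40 hours; potency for ATP loss meaning cytotoxicity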); settings: qHTS
How it was run: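 Cytotoxicity read as ATP loss (CellTiter-Glo luminescence) after 40 hr compound exposure of HepG2, 1500 cells/well, 37 °C. AC50 by Hill equation; 0% set by DMSO, 100% inhibition by 100 uM tamoxifen.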

[5] = Cell Viability - MRC5 (AID 434; calls by dose curve;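 note: potency is the fitted concentration of half-maximal effect; cells exposed to compound for 40 hours at 37 °C; potency reflects cytotoxicity seen as loss of intracellular ATP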); settings: MRC5 lung fibroblast viability, qHTS
How it was run: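 qHTS cytotoxicity in human lung fibroblast MRC5 cells; 40 hr treatment, 37 °C; cellular ATP by luciferase luminescence; DMSO = 0%, 100 uM tamoxifen = 100% inhibition; Hill-fit AC50.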

[6] = Cell Viability - SK-N-SH (AID 435; calls by dose curve; note: potency is the fitted concentration of half-maximal effect); settings: SK-N-SH neuroblastoma cell viability qHTS
How it was run: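 qHTS cytotoxicity: CellTiter-Glo ATP luminescence after 40 h compound exposure of human neuroblastoma SK-N-SH cells at 37 °C. AC50 derived by Hill-equation fitting, with DMSO as basal and 100 uM tamoxifen as full inhibition.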

[7] = molecular target: Mitogen-activated protein kinase 10 (Mus musculus) (UniProt Q61831); assay: JNK3 AlphaScreen Assay (AID 530; active = well fitted curve in either direction with a large enough effect, not every such curve was filed as active;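 note: kinase came from lysate of stimulated human HepG2 cells; signal reports phosphorylation of biotinylated GST-cJun 1-79 at Ser73 with 10 µM ATP; % is set by controls: 0 for no effect and ±100 for the full control effect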)
How it was run: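 Room-temperature AlphaScreen kinase assay; pre-activated HepG2 lysate as JNK3 source, biotin-GST-cJun(1-79) substrate, 10 uM ATP, compound 15 min preincubation.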

[8] = Cell Viability - N2a (AID 540); settings: N2a mouse neuroblastoma cell viability; activity change, negative = cytotoxicity: at 92.2 µM (top of the series); note: potency is the fitted concentration of half-maximal effect; nearly all actives have a fitted effect of over 45% in size
How it was run: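 First, 1500 N2a cells per well incubate 5 hr at 37 °C; next, compounds are added and incubated 40 hr at 37 °C; finally CellTiter-Glo is added and luminescence read after 20 min, with AC50 derived by Hill modeling.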

[9] = Cell Viability - NIH 3T3 (AID 541); settings: NIH 3T3 cell viability, qHTS; activity change, negative = cytotoxicity: at 92.2 µM (top of the series);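 note: cells exposed to compound for 40 hours; plate controls were DMSO alone for no effect and tamoxifen positive control for full effect; nearly all actives have a fitted effect of over 25% in size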
How it was run: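 AC50 values reflect concentration-dependent loss of intracellular ATP in NIH 3T3 cells after 40 hr treatment in complete culture medium, quantified by luciferase-based luminescence.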

[10] = Cell Viability - HUV-EC-C (AID 542);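 note: potency is the fitted concentration of half-maximal effect; cells exposed to compound for 40 hours; nearly all actives have a fitted effect of over 35% in size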
How it was run: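 Decrease in cellular ATP, quantified by luciferase luminescence, reflects toxicity in normal human vascular endothelial HUV-EC-C cells given compound for 40 hr in complete culture medium. Values are AC50s from concentration-response curves.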

[11] = Cell Viability - H-4-II-E (AID 543);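 note: potency is the fitted concentration of half-maximal effect; cells exposed to compound for 40 hours; nearly all actives have a fitted effect of over 35% in size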
How it was run: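 Here, cytotoxicity is measured in the rat hepatoma line H-4-II-E as loss of intracellular ATP after 40 hr compound treatment, detected by luciferase luminescence.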

[12] = Cell Viability - SH-SY5Y (AID 544); settings: SH-SY5Y neuroblastoma cell viability; viability change, negative = cytotoxic: at 92.2 µM (top of the series);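 note: cells exposed to compound for 40 hours; nearly all actives have a fitted effect of over 55% in size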; note: potency is the fitted concentration of half-maximal effect
How it was run: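 Cytotoxicity is scored as a concentration-dependent fall in intracellular ATP in human SH-SY5Y cells treated 40 hr in complete culture medium. Potency is expressed as AC50 from a Hill equation fit.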

[13] = Cell Viability - Renal Proximal Tubule (AID 545); settings: renal proximal tubule cells viability; activity change, negative = cytotoxicity: at 91.7 µM (top of the series) unless noted;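 note: cells exposed to compound for 40 hours; nearly all actives have a fitted effect of over 40% in size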; note: potency is the fitted concentration of half-maximal effect
How it was run: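 Viability taken as intracellular ATP (CellTiter-Glo luminescence) after 40 hr, 37 °C compound treatment of primary proximal tubule cells from rat kidney, 1000 cells/well; Hill-equation fits of qHTS concentration-response data gave AC50.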

[14] = Cell Viability - Mesenchymal (AID 546); settings: mesenchymal cells viability, qHTS; activity change, negative = cytotoxicity: at 91.7 µM (top of the series);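 note: cells exposed to compound for 40 hours before reading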; note: potency is the fitted concentration of half-maximal effect
How it was run: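 AC50 values reflect the drop in intracellular ATP in a human kidney mesenchymal line derived from normal glomeruli. Treatment lasts 40 hr at 37 °C in complete medium, and the signal comes from CellTiter-Glo luminescence.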

[15] = Cellular Toxicity (caspase-3) HUV-EC-C (AID 656)
How it was run: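 Luminescent Caspase-Glo 3/7 readout after 16 h, 37 °C compound exposure of HUV-EC-C endothelial cells, 1000 per well, complete medium. AC50 derived by Hill fitting, with DMSO as baseline and 100 uM tamoxifen as full activation.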

[16] = Cellular Toxicity (caspase-3) SHSY5Y (AID 657)
How it was run: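 Luminescent Caspase-Glo 3/7 read-out, 1 hr room temperature, follows 16 hours of compound treatment of SH-SY5Y cells at 37 °C. Normalization: DMSO basal, 10 uM staurosporine as 100%; AC50 values from Hill-equation concentration-response fits.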

[17] = Cellular Toxicity (caspase-3) MRC-5 (AID 659);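 note: 0% = DMSO basal and 100% = 10 µM staurosporine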
How it was run: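 Concentration-dependent caspase 3/7 activation is measured in human normal lung fibroblasts (MRC-5) following 16-hour treatment. AC50 values come from standard Hill-equation modeling of luminescence normalized to DMSO and 10 uM staurosporine.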

[18] = Cellular Toxicity (caspase-3) SK-N-SH (AID 661);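 note: 0% = DMSO basal and 100% = 10 µM staurosporine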
How it was run: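 Caspase 3/7 activation is measured as a luminescence increase from aminoluciferin released by substrate cleavage in SK-N-SH cells after 16 hr compound treatment; values are AC50 from concentration-response curves.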

[19] = Cellular Toxicity (caspase-3) Hek293 (AID 664); settings: HEK293 caspase-3 activation, DMSO = 0%, 100 µM tamoxifen = 100%; at 92.2 µM (top of the series);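 note: cells exposed to compound for 16 h at 37 °C before readout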
How it was run: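 Activation of caspase-3/7 is measured as increased luminescence from cleaved peptide-aminoluciferin substrate in HEK293 cells treated 16 hours at 37 °C. AC50 values come from Hill-equation fits of concentration-response data.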

[20] = Cellular Toxicity (caspase-3) N2a (AID 665);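 note: compound exposure lasted 16 h at 37 °C before readout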
How it was run: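 Plated mouse neuroblastoma N2a cells received titrated compounds for 16 h in complete medium. Caspase activity was then detected with a peptide-aminoluciferin luminescent reagent.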

[21] = Cellular Toxicity (caspase-3) NIH 3T3 (AID 666);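 note: caspase signal read after 16 h compound exposure; 0% = DMSO basal and 100% = 100 µM tamoxifen stimulation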
How it was run: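 Concentration-response qHTS in NIH 3T3 mouse fibroblasts scores caspase-3/7 activation as rising luminescence after 16 hr compound exposure. Signals are scaled between DMSO-only and 100 uM tamoxifen.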

[22] = Cellular Toxicity (caspase-3) Renal Proximal Tubule (AID 667); settings: renal proximal tubule cells; at 91.7 µM (top of the series) unless noted;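 note: cells exposed to compound for 16 hours at 37 °C before detection; 0% = DMSO basal and 100% = 10 µM staurosporine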
How it was run: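 Caspase 3/7 activation measured by luminescent aminoluciferin release in primary rat proximal tubule cells after 16 hr compound exposure at 37 °C. AC50 from Hill-fitted concentration-response, scaled between DMSO and 10 uM staurosporine.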

[23] = molecular target: Cytochrome P450 3A4 (Homo sapiens) (UniProt P08684); assay: qHTS Assay for Inhibitors and Substrates of Cytochrome P450 3A4 (AID 884); note: potency is the fitted concentration of half-maximal effect; nearly all actives have a fitted effect of over 50% in size
How it was run: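 20 nM human CYP3A4 with 25 uM Luciferin-PPXE (at KM) in 200 mM KPO4, preincubated 10 min with compound; NADPH regeneration started a 60 min RT reaction. Luciferin detected by luminescence, normalized to 57 uM ketoconazole as full inhibition.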

[24] = molecular target: Cytochrome P450 3A4 (Homo sapiens) (UniProt P08684); assay: qHTS Assay for Activators of Cytochrome P450 3A4 (AID 885); note: nearly all actives have a fitted effect of over 65% in size
How it was run: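 Quantitative HTS format: compounds preincubated with 20nM human CYP3A4 and Luciferin-PPXE substrate at KM, reaction started by NADPH regeneration, stopped after 60 min, luciferase luminescence read 20 min later.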

[25] = Cell Viability - LYMP2-001 (AID 921); note: nearly all actives have a fitted effect of over 70% in size; note: potency is the fitted concentration of half-maximal effect
How it was run: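 Cellular ATP loss read by luciferase luminescence after 24 h compound exposure at 37 C in complete medium. LYMP2-001 lymphoblastoid cells, 2500/well; qHTS concentration-response data fitted with Hill equation for AC50.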

[26] = MultiTox-Fluor Cytotoxicity Assay - LYMP1-001 - Dead Cells (AID 946); note: potency is the fitted concentration of half-maximal effect
How it was run: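 In this qHTS, 15 uM tetraoctylammonium bromide defined 100% and DMSO defined basal activity. Lymphoblastoid cells (LYMP1-001, 2500 per well) received compound for 16 hr at 37 C before a fluorogenic dead-cell substrate readout at 485/520 nm.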

[27] = MultiTox-Fluor Cytotoxicity Assay - LYMP1-001 - Live Cells (AID 947); note: potency is the fitted concentration of half-maximal effect
[28] = Cell Viability - LYMP1-002 - Assay at 16 hr (AID 948); note: potency is the fitted concentration of half-maximal effect
How it was run: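 ATP luminescence (CellTiter-Glo) was measured after 16 hr compound exposure at 37 C of 2500 lymphoblastoid LYMP1-002 cells per well. Concentration-response curves were fitted with the Hill equation to give AC50.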

[29] = MultiTox-Fluor Cytotoxicity Assay - LYMP1-002 - Live Cells (AID 955); note: potency is the fitted concentration of half-maximal effect
How it was run: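 Cytotoxicity in the human lymphoblastoid line LYMP1-002 is measured as loss of live-cell protease activity after 16 h treatment in complete culture medium. AC50 is derived from Hill-equation fits of qHTS concentration-response data.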

[30] = MultiTox-Fluor Cytotoxicity Assay - LYMP1-002 - Dead Cells (AID 960); note: potency is the fitted concentration of half-maximal effect; nearly all actives have a fitted effect of over 60% in size
How it was run: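 Acute cytotoxicity in a human lymphoblastoid line is scored as rising dead-cell protease signal after 16 hr exposure at 37 C, measured fluorometrically (485/520).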

[31] = MultiTox-Fluor Cytotoxicity Assay - LYMP1-003 - Dead Cells (AID 961); note: potency is the fitted concentration of half-maximal effect; nearly all actives have a fitted effect of over 70% in size
How it was run: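 Acute toxicity is scored as increased dead-cell protease activity in human lymphoblastoid LYMP1-003 cells after 16 h compound exposure in complete culture medium. Activity is normalized to DMSO basal and 15 uM tetraoctylammonium bromide as full response.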

[32] = MultiTox-Fluor Cytotoxicity Assay - LYMP1-003 - Live Cells (AID 962); note: potency is the fitted concentration of half-maximal effect
How it was run: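 Cells plated at 2500 per well and incubated 5 hr; compounds added and incubated 16 hr at 37 C; MultiTox-Fluor reagent added for 60 min at room temperature; fluorescence of liberated AFC measured at 405/510 nm.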

[33] = Cell Viability - LYMP1-003 - Assay at 24 hr (AID 963); note: potency is the fitted concentration of half-maximal effect
How it was run: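 Acute toxicity in LYMP1-003 lymphoblastoid cells: 24 hr compound treatment at 37 C, ATP measured with CellTiter-Glo after 30 min at room temperature. AC50 derived by fitting the Hill equation to qHTS titrations.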

[34] = Cell Viability - LYMP1-003 - Assay at 40 hr (AID 964); note: potency is the fitted concentration of half-maximal effect; nearly all actives have a fitted effect of over 60% in size
How it was run: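 This qHTS cytotoxicity screen treats human lymphoblastoid cells (LYMP1-003) with compounds for 40 hr and quantifies cellular ATP via luciferase luminescence.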

[35] = Cell Viability - LYMP2-003 (AID 965);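 note: potency is the fitted concentration of half-maximal effect; cells exposed to compounds for 24 h before reading; nearly all actives have a fitted effect of over 50% in size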
How it was run: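 CellTiter-Glo luminescence quantified ATP loss after 24 h compound treatment of LYMP2-003 lymphoblastoid cells at 37 C. Titration series were fitted with the standard Hill equation to give AC50.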

Sequence of Cytochrome P450 3A4 (Homo sapiens) (P08684 whole entry, looked up): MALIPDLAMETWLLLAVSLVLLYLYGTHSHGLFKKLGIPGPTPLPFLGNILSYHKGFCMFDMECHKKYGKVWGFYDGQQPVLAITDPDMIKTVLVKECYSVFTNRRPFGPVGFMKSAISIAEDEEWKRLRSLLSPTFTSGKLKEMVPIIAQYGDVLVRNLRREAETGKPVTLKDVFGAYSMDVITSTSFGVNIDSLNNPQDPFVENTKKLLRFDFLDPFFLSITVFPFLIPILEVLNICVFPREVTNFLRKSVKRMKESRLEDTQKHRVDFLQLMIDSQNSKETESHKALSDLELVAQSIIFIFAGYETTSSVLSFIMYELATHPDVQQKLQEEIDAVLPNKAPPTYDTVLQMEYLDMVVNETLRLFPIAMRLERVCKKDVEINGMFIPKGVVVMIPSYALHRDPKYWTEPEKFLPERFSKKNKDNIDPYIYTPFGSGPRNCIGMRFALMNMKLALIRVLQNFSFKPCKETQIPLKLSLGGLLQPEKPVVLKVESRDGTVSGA

O=C1C2(Cl)C3(Cl)C4(Cl)C(Cl)(Cl)C5(Cl)C3(Cl)C1(Cl)C5(Cl)C24Cl (stereo not drawn)
active: Potency [1] 26.8 µM and 61.3 µM | Potency [2] 32.8 µM and 53.4 µM | Potency [3] 30.2 µM and 47.2 µM | Potency [4] 31.3 µM and 59.3 µM | Potency [5] 39.7 µM and 48.6 µM | Potency [6] 33.3 µM and 51.3 µM | Potency [8] 31.6 µM and 39.8 µM | activity change, negative = cytotoxicity [9] -136% and -122% | Potency [10] 31.6 µM and 63.1 µM | Potency [11] 31.6 µM and 50.1 µM | Potency [12] 31.6 µM | viability change, negative = cytotoxic [12] -93.4% | Potency [13] 31.6 µM | activity change, negative = cytotoxicity [13] -88.2% | Potency [14] 31.6 µM | activity change, negative = cytotoxicity [14] -92.3% | caspase-3 activation [19] 112% and 177% | Potency [23] 10 µM and 15.8 µM | Potency [26] 31.6 µM | Potency [27] 39.8 µM and 50.1 µM | Potency [28] 39.8 µM | Potency [29] 31.6 µM | Potency [30] 20 µM and 15.8 µM | Potency [31] 31.6 µM and 39.8 µM | Potency [32] 39.8 µM and 50.1 µM | Potency [33] 31.6 µM and 50.1 µM | Potency [34] 25.1 µM and 50.1 µM | Potency [35] 39.8 µM
inactive and 39.8 µM (active): Potency [25]
inactive: outcome [7] | outcome [15] | Potency [16] | outcome [17] | outcome [18] | outcome [20] | outcome [21] | caspase-3 activation [22] -3.9% | Potency [24]
